Bioassay records: PubChem BioAssay, National Center for Advancing Translational Sciences (NCATS)
BCR signal inh – chronic active BCR signaling inhibition. ABC-DLBCL IkBa-CBG/CBR reporter, luminescence ratio, 4 h. Potency, µM (titrated, usually from 46.1 µM), most hits filed as inhibitors. 340,000 compounds, 0.05% hits. AID 493014; active = well fitted inhibition curve with a large enough effect in the signal ratio, with a control signal flat, not every such curve was filed as active; inconclusive = small, poorly fitted or top-dose-only effect, or effect the other way, or a change in a side signal; the % refers to the signal ratio
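Compounds up to 46 uM were incubated four hours with TMD8 cells whose green CBG68 luciferase is fused to IkappaBalpha; red CBR luminescence normalised the signal, and concentration-effect curves were fitted to fusion, red and ratio data.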
Anesthetic bind – binds horse apoferritin like a general anesthetic | Potency, µM (doses to about 77.5 µM), usual class: inhibitors | AID 485281 | P02791 | 350,000 compounds, 0.074% hits | apoferritin/1-aminoanthracene competitive binding, fluorescence; note: nearly all actives have a fitted effect of over 20% in size
Target sequence (P02791 2-175 limits assumed): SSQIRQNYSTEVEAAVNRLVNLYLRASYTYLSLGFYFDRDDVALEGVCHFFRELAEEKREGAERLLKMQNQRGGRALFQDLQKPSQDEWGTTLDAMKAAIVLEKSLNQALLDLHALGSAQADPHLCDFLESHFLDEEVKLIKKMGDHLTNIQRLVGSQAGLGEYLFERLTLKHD
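In PBS, apoferritin at 10 uM is loaded with 1-AMA from a 50% saturated solution. After 10 min of compound exposure at ambient temperature, reduced 535 nm fluorescence indicates probe displacement.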
12-LOX inh – blocks human arachidonate 12S-lipoxygenase | AID 1671190 | 580,000 compounds, 1.1% hits | Potency, µM (top dose mostly 108 µM), actives largely listed as inhibitors | purified 12hLO, xylenol orange hydroperoxide absorbance
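Hydroperoxide product was detected by ferrous iron/xylenol orange as the 573 to 405 nm absorbance ratio. Arachidonic acid at 40 uM (final) was turned over for 30 min at room temperature by 150 nM human 12hLO, pH 7.0 Hepes buffer, after 15 min compound preincubation.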
Glioma ERSR ind – ER stress response induction in glioma; U87-MG GRP78 promoter luciferase reporter, 16 h; Potency, µM, most hits filed as activators; 420,000 compounds, 0.02% hits; AID 602332; note: series mostly up to about 76 µM; nearly all actives have a fitted effect of over 35% in size
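Stably transfected U87-MG glioma cells carrying a GRP78-based luciferase sensor; 16 h compound incubation. Luminescence end-point read 10 min after Bright-Glo addition at room temperature.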
A number is an active result; ! = not confirmed by another sample; [ ] = remark or other dose. Compounds with a hit are over-represented: about 1.1% of the library has one in this group of screens. Unless noted, calls come from the whole dose curve; as a rule, active = well fitted curve in the direction sought with a large enough effect; inconclusive = small, poorly fitted or top-dose-only effect, or another doubt; inactive = no such curve, though single readings can be large; an effect the other way counts as inactive or inconclusive.

How did CN(C)CCNC(=O)c1cc(-c2ccccc2F)cc2c1OCCN2Cc1cccnc1 do in these assays?
12-LOX inh: inactive

What do the screens show for `CCOC(=O)c1sc(Nc2ccccc2)nc1C`?
BCR signal inh: inactive; Anesthetic bind: inactive; 12-LOX inh: inconclusive; Glioma ERSR ind: inactive

How did N#Cc1c(NC(=O)CSc2ncn[nH]2)sc2c1CCCC2 do in these assays?
BCR signal inh: 23µM; Anesthetic bind: inactive; 12-LOX inh: inactive; Glioma ERSR ind: inactive

What do the screens show for `O=C(c1cc(C2CC2)[nH]n1)N1CCC2(CC1)NC(=O)N(c1cccc(F)c1)N2`?
12-LOX inh: 11µM

How did N#CC1=C(N)OC2=C(C(=O)CC(c3ccccc3)C2)C1c1cccc(F)c1 (configuration not stated) do in these assays?
12-LOX inh: 35µM

What do the screens show for `COC[C@@H]1CN(S(=O)(=O)c2cccc(C)c2)C[C@H]1c1nc(C)no1`?
12-LOX inh: 45µM

What do the screens show for `COc1ccc(CN2CC3(CCN(S(=O)(=O)Cc4ccccc4)CC3)C2=O)cc1`?
12-LOX inh: inactive

Results for Cc1ccc(C2=NN(C(=O)Cn3nnc(-c4ccc(C(N)=O)cc4)n3)C(c3ccco3)C2)cc1 (configuration not stated) ?
12-LOX inh: 28µM

How did C#CC(C)(C)NS(=O)(=O)c1cccc2nsnc12 do in these assays?
12-LOX inh: inactive

How did C/C(=N\NC(=S)NC1CCCCC1)c1ccc(OC(F)F)cc1OC(F)F do in these assays?
BCR signal inh: inactive; Anesthetic bind: inactive; 12-LOX inh: 28.2µM; Glioma ERSR ind: inactive

Results for O=C(NCc1ccccc1)C(c1ccc(-c2ccccc2)cc1)n1c(=O)c(-c2ccco2)nc2ccccc21 (configuration not stated) ?
12-LOX inh: 14µM

What do the screens show for `Cc1c(C(=O)OCC2CCCO2)[nH]c2c1C(=O)CC(c1ccc(N(C)C)cc1)C2` (configuration not stated)?
BCR signal inh: inactive; Anesthetic bind: inactive; 12-LOX inh: 6.3µM; Glioma ERSR ind: inactive

Results for O=c1c2ccccc2nnn1Cc1ccccc1Cl ?
BCR signal inh: inactive; Anesthetic bind: 14µM; 12-LOX inh: inactive; Glioma ERSR ind: inactive

How did FC(F)(F)c1ccccc1-c1nc(Nc2ccncc2)c2ccccc2n1 do in these assays?
Anesthetic bind: inactive; 12-LOX inh: inconclusive; Glioma ERSR ind: inactive

What do the screens show for `O=C(O)CN1C(=O)/C(=C\C(Br)=C\c2ccccc2)SC1=S`?
BCR signal inh: inactive; Anesthetic bind: inactive; 12-LOX inh: 35.5µM; Glioma ERSR ind: inactive

Results for O=C1CC2CCN(C(=O)c3ccc(F)cc3)CC2CCN1 (configuration not stated) ?
12-LOX inh: inactive[12.5 µM]

Results for C=CCN1CCN(C(=O)CCC[C@H]2NC[C@@H]3C[C@H]2CN(Cc2ccccc2)C3)CC1 ?
12-LOX inh: 5.6µM

What do the screens show for `COc1ccc(Cl)cc1C(=O)N1CCC2(CC1)CC(=O)c1ccccc1O2`?
BCR signal inh: inconclusive; 12-LOX inh: inconclusive; Glioma ERSR ind: inactive

How did CCCCc1cc(C[C@H]2CNCC[C@H]2CC(=O)NCc2cccnc2)no1 do in these assays?
12-LOX inh: inactive

What do the screens show for `CS(=O)(=O)Nc1cccc(-c2nccc(-n3ccnc3)n2)c1`?
Anesthetic bind: inactive; 12-LOX inh: 22µM; Glioma ERSR ind: inactive

Results for O=S(=O)(NCCc1cn2ccccc2n1)c1cccc(Cl)c1 ?
12-LOX inh: inactive

Results for CCOc1cc(C(=O)Nc2ccccc2O)ccc1OC(F)F ?
12-LOX inh: inactive

How did CC(C)Cn1cnc2c1c(=O)n(Cc1ccccc1C#N)c(=O)n2Cc1ccccc1 do in these assays?
12-LOX inh: inactive

What do the screens show for `Cc1ccc(NS(=O)(=O)c2ccc(C(=O)N3CC(C)CC(C)C3)cc2)cc1` (configuration not stated)?
BCR signal inh: inactive; 12-LOX inh: inactive; Glioma ERSR ind: 40µM

How did CCCC[n+]1c(C)ccc2ccccc21 do in these assays?
Glioma ERSR ind: inactive

How did Cc1c(Cc2ccccc2)c(=O)oc2cc(O)ccc12 do in these assays?
BCR signal inh: inconclusive; Anesthetic bind: inactive; 12-LOX inh: inactive; Glioma ERSR ind: inactive

Results for FC(F)Oc1ccc(NC(=S)NC2CCSc3ccccc32)cc1 (configuration not stated) ?
BCR signal inh: inactive; Anesthetic bind: inactive; 12-LOX inh: inconclusive; Glioma ERSR ind: inactive

What do the screens show for `CCc1nncn1C1CCN(S(=O)(=O)c2cccc(OC)c2)CC1`?
12-LOX inh: 79.4µM

Results for Cc1ncc([N+](=O)[O-])n1CCOC(=O)c1cc(Cl)cc(Cl)c1N ?
BCR signal inh: inactive; Anesthetic bind: inactive; 12-LOX inh: 32µM; Glioma ERSR ind: inactive

Results for CCN1/C(=C\C(=S)Nc2ccccc2)Sc2ccccc21 ?
BCR signal inh: inconclusive; Anesthetic bind: inconclusive; 12-LOX inh: 31.6µM; Glioma ERSR ind: inactive

How did COc1ccc(-c2noc([C@@H]3Cc4nc[nH]c4CN3C(=O)Nc3ccc(Cl)cc3)n2)cc1 do in these assays?
12-LOX inh: inactive

What do the screens show for `COc1ccc(/C=C/c2cc(C(=O)O)c3ccccc3n2)cc1`?
BCR signal inh: inconclusive; Anesthetic bind: inactive; 12-LOX inh: inconclusive; Glioma ERSR ind: inactive

Results for CC(=O)c1c(C)nc2ccc(Cl)cc2c1-c1ccccc1 ?
12-LOX inh: inactive

What do the screens show for `O=C1/C(=C/c2ccccc2)CSc2sccc21`?
BCR signal inh: inactive; Anesthetic bind: 14µM; 12-LOX inh: inactive; Glioma ERSR ind: inactive

How did Cc1cc(=O)oc2cc(OCC(=O)N(C)CCOc3ccc(Br)cc3)ccc12 do in these assays?
12-LOX inh: inactive

What do the screens show for `CC1CN(Cc2ccc(Cl)cc2Cl)CC(C)O1` (configuration not stated)?
BCR signal inh: inactive; Anesthetic bind: inactive; 12-LOX inh: 0.631µM; Glioma ERSR ind: inactive

What do the screens show for `O=C(c1ccc(Cl)cc1Cl)N(CCS(=O)(=O)N1CCCCC1)Cc1cccnc1`?
12-LOX inh: 0.5µM

How did COc1ccccc1-n1c(SCC(=O)Nc2ccccc2C)nc(O)cc1=O do in these assays?
BCR signal inh: inactive; Anesthetic bind: inactive; 12-LOX inh: inactive; Glioma ERSR ind: inactive

Results for Cc1cnc2c(S(=O)(=O)N3CCCC3C(=O)N(C)C)cccc2c1 (configuration not stated) ?
12-LOX inh: inactive

What do the screens show for `O=C(c1cnccn1)N1CCC2(CCCN(C(c3ccccc3)c3ccccc3)C2)CC1`?
12-LOX inh: inactive; Glioma ERSR ind: 45µM

How did CCN(CC)S(=O)(=O)c1cccc(C(=O)Nc2ccc(S(=O)(=O)NC3=NCCCCC3)cc2)c1 do in these assays?
BCR signal inh: inconclusive; 12-LOX inh: 50µM; Glioma ERSR ind: inactive

How did COC(=O)[C@H](CC(C)C)N(Cc1cn(Cc2ccc(C)cc2)nn1)S(=O)(=O)c1ccccc1Br do in these assays?
12-LOX inh: 8.9µM

What do the screens show for `COCc1noc(CC2CCOC3(CCN(C(=O)c4c[nH]c5ccccc45)CC3)C2)n1` (configuration not stated)?
12-LOX inh: inactive

Results for CC(C)(CNC(=O)C1CCCCC1C(F)(F)F)C(N)=O (configuration not stated) ?
12-LOX inh: inactive

How did COc1cc2c(cc1OC)C1=C(C#N)CN(C3CCCCC3)CN1CC2 do in these assays?
BCR signal inh: inactive; Anesthetic bind: inactive; 12-LOX inh: 40µM; Glioma ERSR ind: inactive

How did CCCCN(CCCC)C(=O)C1CC(=O)OC12CCOC(C)(C)C2 (configuration not stated) do in these assays?
12-LOX inh: inactive
